The first assay concerns PPARg:RXRa 90nM:30nM, anti-RXR (NR concentration 90 nM, RXRa partner concentration 30 nM). Put plainly: PBM binding z-score (relative to random genomic background probes); higher = stronger binding; sequences stand for … in GC…GCGATTGACAGCGTAGAATGAAGG
The method in brief:
(§1)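 Probes were double-stranded and carried 34-nt variable regions with direct-repeat seeds, single-nucleotide variants, half-site ablations and random human genomic background sequences, printed on custom Agilent 4×180K protein-binding microarrays. Arrays were incubated 1 h with ligand-free nuclear receptor dimers in PBS pH 7.4, 2% milk, 0.02% Triton X-100, 1 mM DTT, 0.2 mg/mL BSA and 0.4 mg/ml salmon testes DNA. Antibodies against each partner (one per run) detected binding, and scanned fluorescence was regression-normalized. Binding z-scores use the random background probes as reference.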
Turning to CTACCAAAGTGAACAAGGTCGTTGATTACTATTC, the PBM binding z-score is -0.0383.
GCTAGTTGCTCAGTAAAAGGTCACACACCGGTCG: the PBM binding z-score was 2.88.
With TCTCGGGGGACACGAAAGGTCAGAGCTCGACATC, the PBM binding z-score worked out at 4.14.
AGTCAAAGTTCATCTAGGTAACGTAAGATATGCT yielded a PBM binding z-score of 5.53.
Same read-out and setting: next, ATATGTAGGTCACATCCGGGTCATTCAGGCTATG: 7.3; AGAATGAGGTTAAGAGCAGGGAAACAGAATACAT: 1.22.
On to GCTTACGGGTCAAAGGTTATAGCCTGAATAGAAT, for which the PBM binding z-score turned out to be 11.3.
The sequence CAAGCTAGGTCACGAAAGGTCAAAGTCGAATGAC came in with a PBM binding z-score of 6.31.
Same read-out and setting: next, TAGCCTATGTCATGGGCCAGTATACCACGCGAAC: -0.213; CGTCCAAGGTCAGCAGGTCAGTGACAGCGACGTG: 2.97; TCATATAGGTAAAGGTGAAAGTGGAACGATATGA: 5.14.
Sequence ATCTCAAGGTAACCAAGTTCAGTGAATGCCGAAC came in with a PBM binding z-score of 0.378.
Consider CCTTACGGGTCAAGGTGATAGCACGGGTGGTACG, for which the PBM binding z-score amounted to 3.34.
With ACAGACAGGTGAGTGAAGGTATCTCAGCTGGACG, the PBM binding z-score is -0.0281.
CAAACTAGGTCAAAGGTCCAAGTCGAGCCAACCA came in with a PBM binding z-score of 12.2.
Still for that read-out and setting: next, ATATGTAGGTTAAGGGTCAGTCAGGTTGGTTCGC: 11.6; TCTGCTAGGTCAGTTGTTCAGCTAACGAGCTGCC: 1.21; AGTCAAAGTTCAGGAGGAGGTAACGTAAAGCACG: 3.98.
Take CCTTGCAGGCCAATCTGGGTCACTCAAGGCTTGA: the PBM binding z-score was 1.2.
As to AGAACGAAGGCAATGAGTTGATAGCACGGGTGGC, the PBM binding z-score is -0.608.
Sequence AGTCAAAGTTCACTAGGTAACGTGAGATTCAGCT gave a PBM binding z-score of 5.47.
For the sequence GTACCAAGGTGAATTGGTCGTTGATGAGTAGGCG, the PBM binding z-score was -0.112.
Turning to TCTGCTAGGTCAGTTCGTCAGCTAACGAGCTGCC, the PBM binding z-score was 1.51.
The sequence CCTACTGGGGCAAAAAGGTCATTGATGCCGATAA came in with a PBM binding z-score of 4.43.
With TTACCAAGGTGAAAGGTAGTTGATGCACGCCTTG, the PBM binding z-score was determined as 4.51.
TCAGACAGGTGAAGGTAACTTAGGTACGCAGTCG registered a PBM binding z-score of 3.11.
As to GCTGCTAGGTCAGGTGGGTCAGCTAACGGGTACG, the PBM binding z-score amounted to 0.851.
TAGCCTAGCTCATTGGGCCAGTATAGTACGCATC yielded a PBM binding z-score of -0.323.
AACACAGGGTCATCGTAGGCCAGAGTACGCACAG: the PBM binding z-score stood at 4.21.
Take GTACCAAGGTGGATAGGTCGTTGATGAGTAGGCG: the PBM binding z-score was 0.026.
With ACTATTAGTTGAGACGAGGGTAACCGATAGGTTG, the PBM binding z-score was 0.176.
CGTCAAAGTTCTACTAAGGTAACGTAAAGCACGC came in with a PBM binding z-score of 0.185.
Sequence CGTCCAAGGTCAGAGGTCAGTGAAGAGATGACGG registered a PBM binding z-score of 7.06.
GCTATTAATTGAAAGGGCAACCGAATGATTCTCG gave a PBM binding z-score of 0.592.
GCATATAGGTAATACAAGGTGAACGTCCGATTGT showed a PBM binding z-score of 0.861.
As for CGTGCAAGGTCATAGGAGGTCAGTGAAGACAGAT, the PBM binding z-score turned out to be 5.01.
Still for that read-out and setting: next, CAAACTAGGTCACCGGAAGGTCAAAGTCCGCATG: 7.49.
Sequence TAGGCTAGGTCATGGGCCAGTATACCACGCGAAC registered a PBM binding z-score of 3.18.
Sequence CGTCCAAGGTCAGAGAGGTCAGGGAATGCCGAGT had a PBM binding z-score of 3.6.
For the sequence AGAATGACGTTATTAAGATCAGGGAATTGCGGTC, the PBM binding z-score is 0.151.

A further assay has as its system PPARg:RXRa DBDmut IVT, anti-RXR (DBD mutation: RXRa K156A/R161A, NR concentration 270 nM, RXRa partner concentration 90 nM). The assay is described as above. Put shortly: as §1
Sequence CTACCAAAGTGAACAAGGTCGTTGATTACTATTC displayed a PBM binding z-score of 0.74.
The same measure, in the same setting: next, GCTAGTTGCTCAGTAAAAGGTCACACACCGGTCG: 0.44.
The same measure, in the same setting: next, TCTCGGGGGACACGAAAGGTCAGAGCTCGACATC: 3.01; AGTCAAAGTTCATCTAGGTAACGTAAGATATGCT: 1.19.
Take ATATGTAGGTCACATCCGGGTCATTCAGGCTATG: the PBM binding z-score worked out at 8.71.
AGAATGAGGTTAAGAGCAGGGAAACAGAATACAT registered a PBM binding z-score of 2.72.
In turn, GCTTACGGGTCAAAGGTTATAGCCTGAATAGAAT came in with a PBM binding z-score of 4.87.
CAAGCTAGGTCACGAAAGGTCAAAGTCGAATGAC displayed a PBM binding z-score of 5.1.
For TAGCCTATGTCATGGGCCAGTATACCACGCGAAC, the PBM binding z-score is -0.759.
In turn, CGTCCAAGGTCAGCAGGTCAGTGACAGCGACGTG displayed a PBM binding z-score of 3.56.
The sequence TCATATAGGTAAAGGTGAAAGTGGAACGATATGA registered a PBM binding z-score of 3.98.
As for ATCTCAAGGTAACCAAGTTCAGTGAATGCCGAAC, the PBM binding z-score is 0.508.
As for CCTTACGGGTCAAGGTGATAGCACGGGTGGTACG, the PBM binding z-score stood at 1.85.
ACAGACAGGTGAGTGAAGGTATCTCAGCTGGACG displayed a PBM binding z-score of 0.178.
Same read-out and setting: next, CAAACTAGGTCAAAGGTCCAAGTCGAGCCAACCA: 8.79; ATATGTAGGTTAAGGGTCAGTCAGGTTGGTTCGC: 7.48.
For TCTGCTAGGTCAGTTGTTCAGCTAACGAGCTGCC, the PBM binding z-score was determined as 2.38.
AGTCAAAGTTCAGGAGGAGGTAACGTAAAGCACG showed a PBM binding z-score of -0.11.
Sequence CCTTGCAGGCCAATCTGGGTCACTCAAGGCTTGA registered a PBM binding z-score of 4.87.
The sequence AGAACGAAGGCAATGAGTTGATAGCACGGGTGGC registered a PBM binding z-score of -0.602.
The same measure, in the same setting: next, AGTCAAAGTTCACTAGGTAACGTGAGATTCAGCT: 2.52.
GTACCAAGGTGAATTGGTCGTTGATGAGTAGGCG came in with a PBM binding z-score of 1.6.
Sequence TCTGCTAGGTCAGTTCGTCAGCTAACGAGCTGCC registered a PBM binding z-score of 2.26.
The sequence CCTACTGGGGCAAAAAGGTCATTGATGCCGATAA came in with a PBM binding z-score of 4.52.
In turn, TTACCAAGGTGAAAGGTAGTTGATGCACGCCTTG came in with a PBM binding z-score of 2.96.
As to TCAGACAGGTGAAGGTAACTTAGGTACGCAGTCG, the PBM binding z-score amounted to 2.71.
Same read-out and setting: next, GCTGCTAGGTCAGGTGGGTCAGCTAACGGGTACG: 2.85; TAGCCTAGCTCATTGGGCCAGTATAGTACGCATC: 0.043.
As for AACACAGGGTCATCGTAGGCCAGAGTACGCACAG, the PBM binding z-score came to 2.2.
GTACCAAGGTGGATAGGTCGTTGATGAGTAGGCG registered a PBM binding z-score of -0.637.
The same measure, in the same setting: next, ACTATTAGTTGAGACGAGGGTAACCGATAGGTTG: 0.111; CGTCAAAGTTCTACTAAGGTAACGTAAAGCACGC: 0.0553; CGTCCAAGGTCAGAGGTCAGTGAAGAGATGACGG: 2.44.
Take GCTATTAATTGAAAGGGCAACCGAATGATTCTCG: the PBM binding z-score came to 0.162.
GCATATAGGTAATACAAGGTGAACGTCCGATTGT came in with a PBM binding z-score of 4.57.
The same measure, in the same setting: next, CGTGCAAGGTCATAGGAGGTCAGTGAAGACAGAT: 3.54; CAAACTAGGTCACCGGAAGGTCAAAGTCCGCATG: 8.69; TAGGCTAGGTCATGGGCCAGTATACCACGCGAAC: 2.
CGTCCAAGGTCAGAGAGGTCAGGGAATGCCGAGT registered a PBM binding z-score of 2.19.
Sequence AGAATGACGTTATTAAGATCAGGGAATTGCGGTC registered a PBM binding z-score of -0.6.

The record behind these values is the supplement of paper PMC6555819.
